Hits are enriched below; roughly 6.3% of the tested compounds scored in any of these assays.
ATXN2 expr inh – Primary qHTS for Inhibitors of ATXN expression; HEK-293 ATXN2-luciferase reporter, luminescence, 24 h; Potency, µM (titrated, usually from 57 µM), without a hit: at the highest dose activity change, negative = inhibition, hits mostly inhibitors; hit rate 0.72% among 360,000; also: % is scaled to controls: 0 for no effect and ±100 for the full control effect; nearly all actives have a fitted effect of over 55% in size
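ATXN2-luciferase reporter cells (luciferase flanked by upstream and downstream ATXN2 gene portions) were treated 24 h at 37 °C with compounds at up to 57 uM. SteadyGlo luminescence gave expression; GF-AFC fluorescence gave viability.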
HepG2 tox – qHTS for Inhibitors of TGF-b: Cytotox Counterscreen | HepG2 CAGA-GFP viability, ATP luminescence, 18 h | Potency, µM (series often up to 46.1 µM), for inactives: at the highest dose activity change, negative = cytotoxicity, hits mostly cytotoxic | hit rate 0.76% among 410,000 | AID 588856, 2011
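HepG2 CAGA-GFP cells (1000/well, DMEM with 1% FBS) received compound, then TGF-beta at 500 pg/mL final, and were incubated 18 hours at 37 degrees C. Viability was read by CellTiter-Glo luminescence. Media-only wells were set as complete cell-killing and DMSO as no toxicity.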
RORg inh – qHTS for inhibitors of ROR gamma transcriptional activity; Nuclear receptor ROR-gamma (Mus musculus), P51450; Drosophila S2 Gal4-RORgamma UAS-luciferase reporter, 20 h; Potency, µM (titrated, usually from 53.6 µM), for inactives: at the top dose activity change, negative = inhibition, hits mostly inhibitors; hit rate 5.4% among 310,000; AID 2551, 2010; also: % is scaled to controls: 0 for no effect and ±100 for the full control effect; nearly all actives have a fitted effect of over 60% in size
Target sequence (P51450 whole entry, looked up, the tested form may be a part): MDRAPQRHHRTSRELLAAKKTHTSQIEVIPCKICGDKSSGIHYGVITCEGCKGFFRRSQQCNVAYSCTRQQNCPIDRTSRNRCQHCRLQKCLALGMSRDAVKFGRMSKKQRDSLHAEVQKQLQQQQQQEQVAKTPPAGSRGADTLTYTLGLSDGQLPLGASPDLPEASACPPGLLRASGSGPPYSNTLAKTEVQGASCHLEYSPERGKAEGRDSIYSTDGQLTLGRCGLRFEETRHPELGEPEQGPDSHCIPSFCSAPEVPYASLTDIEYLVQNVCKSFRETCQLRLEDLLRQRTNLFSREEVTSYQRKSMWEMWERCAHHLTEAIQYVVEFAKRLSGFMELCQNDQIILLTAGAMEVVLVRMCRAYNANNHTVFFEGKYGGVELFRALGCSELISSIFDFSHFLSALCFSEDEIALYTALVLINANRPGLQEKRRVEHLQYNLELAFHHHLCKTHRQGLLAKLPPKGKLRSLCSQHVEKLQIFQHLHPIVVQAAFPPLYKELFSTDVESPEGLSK
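Luminescence from a UAS-regulated Photinus luciferase reporter in stably transfected Drosophila Schneider cells is measured; decreased signal marks ROR gamma inhibition. Fusion expression is induced by 700 uM copper sulfate for 20 hr.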
TGFb inhibitor – qHTS for Inhibitors of TGF-b | HepG2 CAGA-GFP TGF-b/SMAD3 reporter, GFP fluorescence, 18 h; TGF-beta stimulated, 500 pg/mL final | Potency, µM (titrated, usually from 46.1 µM), for inactives: at the top dose activity, negative = inhibition, hits mostly inhibitors | hit rate 1.2% among 410,000; also: % is scaled to controls: 0 for no effect and ±100 for the full control effect; nearly all actives have a fitted effect of over 65% in size
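HEPG2 CAGA-GFP, 1000 cells/well; 2 h settle, 37 C; cpd via pin tool; TGF-b 500 pg/mL final; 18 h, 37 C; GFP imaging ex488/em500-530; %Activity normalised to -TGF-b and +DMSO controls; CRC fit, curve class.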
Gal4-VP16 FLuc – VP16 counterscreen qHTS for inhibitors of ROR gamma transcriptional activity; Potency, µM (titrated, usually from 53.6 µM), for inactives: at the top dose activity, negative = inhibition, usual class: inhibitors; AID 2546, 2010; Drosophila S2 Gal4-VP16 UAS-luciferase, luminescence, 20 h; hit rate 3.5% among 310,000;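 also: Gal4-VP16 expression switched on by copper sulfate through the metallothionein promoter; % is scaled to controls: 0 for no effect and ±100 for the full control effect; nearly all actives have a fitted effect of over 50% in size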
ATXN viability – Viability Counterscreen for Primary qHTS for Inhibitors of ATXN expression; Potency, µM (highest dose often 56.7 µM), actives largely listed as cytotoxic; AID 651635, 2014; hit rate 0.49% among 400,000; S2 cells (HEK-293 line with an ATXN2-luciferase reporter) viability, CellTiter-Fluor protease fluorescence, 24 h; also: nearly all actives have a fitted effect of over 40% in size
* marks the source's active call; other numbers are inactive results; i = inactive; ? = inconclusive; nt = no result given; [ ] = remark or other dose. Calls follow the shape of the dose curve; as a rule, active = well fitted curve in the direction sought with a large enough effect; inconclusive = small, poorly fitted or top-dose-only effect, or another doubt; inactive = no such curve, though single readings can be large; an effect the other way counts as inactive or inconclusive. Potency is read from the fitted curve at half-maximal effect.

SMILES	ATXN2 expr inh	HepG2 tox	RORg inh	TGFb inhibitor	Gal4-VP16 FLuc	ATXN viability
C/C(=N\NC(=S)NCCc1ccccc1)c1ccc(Cl)cc1Cl	-15.7%	-13.6%	1.78µM*	?	6.31µM*	nt
COc1ccccc1C1CN(CC(=O)N[C@H]2CCCCNC2=O)Cc2ccccc2O1 (stereo partly drawn)	nt	nt	nt	nt	nt	i
C[C@@H]1CN([C@H](C)CO)C(=O)CCCn2nncc2CO[C@H]1CN(C)Cc1cccc(C(=O)O)c1	-5.2%	-15.8%	nt	0.4%	nt	i
O=C(C1CCCN(S(=O)(=O)c2ccc(F)cc2)C1)N1CCCCC1 (stereo not drawn)	-8.1%	5.2%	12.5%	7.4%	-9.8%	i
COc1ccccc1Nc1nn2c(=O)c3ccc(C(=O)NCc4ccc(F)cc4)cc3nc2s1	?	3.98µM*	nt	3.16µM*	nt	?
Cc1ccc(-c2nc3c4ccccc4ccn3c2Cc2ccsc2)cc1	23.0%	-16.2%	nt	-22.2%	nt	?
CC(=O)NCCn1c(SCC#N)nc2ccccc2c1=O	0.5%	-17.6%	0.224µM*	0.0%	3.7%	?
C[C@@H](O)[C@H]1C(=O)N2C(C(=O)OCOC(=O)C(C)(C)C)=C(SC3CN(C4=NCCS4)C3)[C@H](C)[C@H]12	-4.4%	nt	nt	nt	nt	nt
O=CC1=C(c2ccccc2)Oc2ccccc2O1	?	-94.1%	?	?	?	22.4µM*
CC(OC(=O)CCc1nc2ccccc2c(=O)[nH]1)C(=O)c1ccc(C(C)(C)C)cc1 (stereo not drawn)	-4.0%	-44.6%	?	-12.4%	5.62µM*	i
Cc1csc(N/N=C/c2ccccc2F)n1	44.1%	-2.0%	?	-4.6%	-79.3%	i
CN(C)c1ccc(NC(=O)/C=C/c2c(Cl)cccc2Cl)cc1	83.2%	-53.1%	-22.6%	0.0%	-5.8%	?
O=C(Nc1cccc(Nc2ccccc2)c1)c1cnn2c1NC(=C1CC1)C=C2C(F)F	nt	-12.8%	nt	9.6%	nt	nt
Cc1ccc(-n2ncc3c(=O)n(Cc4ccccc4C)cnc32)cc1C	6.5%	0.5%	nt	17.7%	nt	i
CCOC1=C2[C@@H](CN(S(=O)(=O)c3ccc(C)cc3)[C@H]2c2ccccc2F)[C@H]2C(=O)N(C3CCCCC3)C(=O)[C@H]2C1	7.9%	0.1%	nt	?	nt	i
COc1ccc(-c2cc3nc(C4CCN(C(=O)OC(C)(C)C)CC4)c(C(=O)Nc4cc(Cl)cc(Cl)c4)cn3n2)cc1	6.7%	-5.4%	nt	-1.6%	nt	i
COc1ccc(CNC(=S)Nc2ccccc2)cc1	4.2%	-1.0%	7.08µM*	2.5%	10µM*	i
COc1ccc(-c2nn(-c3ccccc3)cc2C(=O)Nc2nccs2)cc1	-3.5%	1.2%	7.08µM*	?	11.2µM*	i
CC(=O)Nc1ccc(Nc2nc3ccccc3nc2NS(=O)(=O)c2ccc(Cl)c([N+](=O)[O-])c2)cc1	-5.5%	-10.4%	nt	?	nt	i
COc1ccccc1NC(=S)N1CCCC1	-1.6%	7.3%	-0.1%	8.6%	-4.2%	i
Cc1ccc2c(c1)sc(=NC(=O)c1cccs1)n2C	?	-52.5%	8.91µM*	?	7.94µM*	i
COc1cc(C(=O)Nc2nnc(C3=COCCO3)o2)cc(OC)c1OC	-3.5%	9.5%	2.51µM*	-7.0%	2.82µM*	i
O=C(NCCOc1cccc2cccnc12)c1cccs1	-0.4%	-1.9%	-3.6%	-0.4%	5.1%	i
O=C1/C(=C/c2ccc(F)cc2)CCC1C1CCCC1 (stereo not drawn)	37.7%	2.6%	-15.9%	14.7%	?	i
CCOc1ccc(N(CC(=O)Nc2cccc(Cl)c2)S(=O)(=O)c2c(C)noc2C)cc1	-37.7%	-11.9%	15.8µM*	?	12.6µM*	?
Brc1ccc(OCc2cn3ccccc3n2)cc1	0.6%	-29.9%	10µM*	8.5%	-4.3%	i
CCn1c(O)c(N=NC2=NC(=O)CS2)c2ccccc21	16.0%	-6.0%	10µM*	0.0%	?	i
COc1cccc(-c2cc3c(c(OC)c2)OCCN(Cc2ccccc2O)C3)n1	nt	nt	nt	nt	nt	i
